Test [1] deals with T1, Tyrosine-protein kinase ITK/TSK (Homo sapiens) (UniProt Q08881).
T1 sequence (whole entry): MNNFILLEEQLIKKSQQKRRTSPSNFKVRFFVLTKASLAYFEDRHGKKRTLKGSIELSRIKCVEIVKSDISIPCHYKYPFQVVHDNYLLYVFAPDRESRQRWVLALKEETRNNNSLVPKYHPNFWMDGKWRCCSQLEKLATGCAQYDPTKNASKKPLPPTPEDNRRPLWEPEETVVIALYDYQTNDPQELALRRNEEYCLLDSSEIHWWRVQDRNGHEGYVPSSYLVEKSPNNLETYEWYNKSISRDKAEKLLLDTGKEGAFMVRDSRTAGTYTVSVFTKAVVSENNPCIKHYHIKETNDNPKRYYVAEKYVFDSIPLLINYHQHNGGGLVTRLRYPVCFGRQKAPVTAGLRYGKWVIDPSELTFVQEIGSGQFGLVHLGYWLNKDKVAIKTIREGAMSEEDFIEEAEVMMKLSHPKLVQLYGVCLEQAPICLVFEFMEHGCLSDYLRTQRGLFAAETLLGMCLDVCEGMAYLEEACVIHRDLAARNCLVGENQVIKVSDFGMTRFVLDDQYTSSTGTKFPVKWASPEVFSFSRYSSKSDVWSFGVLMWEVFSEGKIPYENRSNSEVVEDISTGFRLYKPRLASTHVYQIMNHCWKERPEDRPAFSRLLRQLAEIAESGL
The following applies: at 1 µM.

The target of test [2] is Tyrosine-protein kinase JAK1 (Homo sapiens) (UniProt P23458). The following applies: at 0.1 µM.
Test [3] has the same target. Particulars: at 1 µM.
Test [4] has as its target Tyrosine-protein kinase JAK2 (Homo sapiens) (UniProt O60674). The following applies: at 0.1 µM.
Test [5] shares this target. The following applies: at 1 µM.
Test [6] concerns the target T2, Tyrosine-protein kinase JAK3 (Homo sapiens) (UniProt P52333).
T2 sequence (whole entry): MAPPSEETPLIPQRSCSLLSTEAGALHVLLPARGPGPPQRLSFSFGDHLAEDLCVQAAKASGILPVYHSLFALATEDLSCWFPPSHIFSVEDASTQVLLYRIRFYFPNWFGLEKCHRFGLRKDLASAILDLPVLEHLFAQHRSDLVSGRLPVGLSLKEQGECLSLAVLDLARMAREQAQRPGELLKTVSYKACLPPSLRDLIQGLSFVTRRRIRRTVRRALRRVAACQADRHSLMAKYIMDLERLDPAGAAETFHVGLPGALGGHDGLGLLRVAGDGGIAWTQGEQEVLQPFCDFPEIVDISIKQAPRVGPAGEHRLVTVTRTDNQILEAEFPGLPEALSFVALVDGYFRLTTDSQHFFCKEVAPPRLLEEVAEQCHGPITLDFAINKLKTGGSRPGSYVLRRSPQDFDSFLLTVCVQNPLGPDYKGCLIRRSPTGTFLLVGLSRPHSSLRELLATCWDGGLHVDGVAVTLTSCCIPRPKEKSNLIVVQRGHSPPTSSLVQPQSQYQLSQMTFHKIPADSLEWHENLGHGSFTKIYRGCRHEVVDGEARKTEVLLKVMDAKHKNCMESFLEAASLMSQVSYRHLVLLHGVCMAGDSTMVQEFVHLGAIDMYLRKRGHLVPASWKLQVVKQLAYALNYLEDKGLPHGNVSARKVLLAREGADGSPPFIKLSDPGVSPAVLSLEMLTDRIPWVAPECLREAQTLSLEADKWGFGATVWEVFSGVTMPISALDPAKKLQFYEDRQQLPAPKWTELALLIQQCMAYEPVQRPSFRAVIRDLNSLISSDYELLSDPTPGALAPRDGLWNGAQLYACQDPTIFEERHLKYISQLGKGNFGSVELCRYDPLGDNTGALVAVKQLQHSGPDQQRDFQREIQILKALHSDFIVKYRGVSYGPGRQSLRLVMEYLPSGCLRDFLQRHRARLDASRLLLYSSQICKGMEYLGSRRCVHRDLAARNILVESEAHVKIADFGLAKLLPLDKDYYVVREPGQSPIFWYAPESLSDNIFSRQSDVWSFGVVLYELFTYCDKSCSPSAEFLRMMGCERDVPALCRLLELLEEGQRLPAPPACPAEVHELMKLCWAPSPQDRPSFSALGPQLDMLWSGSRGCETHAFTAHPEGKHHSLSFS
Particulars: at 0.1 µM.

Test [7] concerns the target T2, Tyrosine-protein kinase JAK3 (Homo sapiens). The following applies: at 1 µM.
Test [8] concerns the target Vascular endothelial growth factor receptor 2 (Homo sapiens) (UniProt P35968). The following applies: at 0.1 µM.
For test [9] the target is unchanged. The following applies: at 1 µM.
In test [10] the target is Mast/stem cell growth factor receptor Kit (Homo sapiens) (UniProt P10721). The following applies: at 0.1 µM.
The target is the same in test [11]. Particulars: at 1 µM.
In test [12] the test system is Mast/stem cell growth factor receptor Kit (Homo sapiens), P10721 [D816V]. The following applies: at 0.1 µM.
Test [13] has the same test system. Particulars: at 1 µM.
The test system of test [14] is Mast/stem cell growth factor receptor Kit (Homo sapiens), P10721 [T670I]. Particulars: at 0.1 µM.
Test [15] has the same test system. The following applies: at 1 µM.
For test [16], the system named is Mast/stem cell growth factor receptor Kit (Homo sapiens), P10721 [V560G]. The following applies: at 0.1 µM.
The test system is the same in test [17]. The following applies: at 1 µM.
Test [18] deals with Tyrosine-protein kinase Lck (Homo sapiens) (UniProt P06239). The following applies: at 0.1 µM.
For test [19] the target is unchanged. The following applies: at 1 µM.
Test [20] has as its target Leukocyte tyrosine kinase receptor (Homo sapiens) (UniProt P29376). The following applies: at 0.1 µM.

Sequence of Tyrosine-protein kinase JAK2 (Homo sapiens) (O60674 whole entry): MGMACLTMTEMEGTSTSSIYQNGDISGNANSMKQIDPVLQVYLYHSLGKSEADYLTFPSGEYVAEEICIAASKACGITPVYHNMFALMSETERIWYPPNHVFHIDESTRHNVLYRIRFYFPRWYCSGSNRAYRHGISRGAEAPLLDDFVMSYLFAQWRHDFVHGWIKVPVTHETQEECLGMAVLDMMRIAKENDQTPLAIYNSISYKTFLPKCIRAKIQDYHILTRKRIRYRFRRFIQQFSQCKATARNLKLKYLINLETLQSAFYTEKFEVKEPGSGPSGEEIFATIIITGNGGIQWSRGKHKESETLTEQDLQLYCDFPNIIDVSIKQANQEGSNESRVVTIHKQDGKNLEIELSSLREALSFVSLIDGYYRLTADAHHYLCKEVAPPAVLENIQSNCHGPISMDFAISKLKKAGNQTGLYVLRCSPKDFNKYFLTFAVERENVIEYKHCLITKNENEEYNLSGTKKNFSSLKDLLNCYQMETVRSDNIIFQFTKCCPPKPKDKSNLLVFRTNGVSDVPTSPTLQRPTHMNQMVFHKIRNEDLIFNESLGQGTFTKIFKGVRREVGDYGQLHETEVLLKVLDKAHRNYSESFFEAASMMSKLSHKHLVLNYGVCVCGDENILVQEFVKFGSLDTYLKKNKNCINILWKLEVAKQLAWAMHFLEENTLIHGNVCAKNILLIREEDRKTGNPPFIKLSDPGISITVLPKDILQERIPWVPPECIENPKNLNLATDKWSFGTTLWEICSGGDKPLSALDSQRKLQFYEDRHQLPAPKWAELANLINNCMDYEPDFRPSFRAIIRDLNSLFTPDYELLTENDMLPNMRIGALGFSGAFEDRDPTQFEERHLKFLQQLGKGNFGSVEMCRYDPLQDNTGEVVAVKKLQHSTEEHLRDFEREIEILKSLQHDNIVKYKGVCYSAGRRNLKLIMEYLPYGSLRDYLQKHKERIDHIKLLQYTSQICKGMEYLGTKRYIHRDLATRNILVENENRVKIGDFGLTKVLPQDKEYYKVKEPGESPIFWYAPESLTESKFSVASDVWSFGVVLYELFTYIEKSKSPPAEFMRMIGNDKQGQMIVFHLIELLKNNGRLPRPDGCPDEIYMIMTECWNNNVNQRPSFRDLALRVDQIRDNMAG
Sequence of Mast/stem cell growth factor receptor Kit (Homo sapiens), P10721 [T670I] (P10721 whole entry T670I): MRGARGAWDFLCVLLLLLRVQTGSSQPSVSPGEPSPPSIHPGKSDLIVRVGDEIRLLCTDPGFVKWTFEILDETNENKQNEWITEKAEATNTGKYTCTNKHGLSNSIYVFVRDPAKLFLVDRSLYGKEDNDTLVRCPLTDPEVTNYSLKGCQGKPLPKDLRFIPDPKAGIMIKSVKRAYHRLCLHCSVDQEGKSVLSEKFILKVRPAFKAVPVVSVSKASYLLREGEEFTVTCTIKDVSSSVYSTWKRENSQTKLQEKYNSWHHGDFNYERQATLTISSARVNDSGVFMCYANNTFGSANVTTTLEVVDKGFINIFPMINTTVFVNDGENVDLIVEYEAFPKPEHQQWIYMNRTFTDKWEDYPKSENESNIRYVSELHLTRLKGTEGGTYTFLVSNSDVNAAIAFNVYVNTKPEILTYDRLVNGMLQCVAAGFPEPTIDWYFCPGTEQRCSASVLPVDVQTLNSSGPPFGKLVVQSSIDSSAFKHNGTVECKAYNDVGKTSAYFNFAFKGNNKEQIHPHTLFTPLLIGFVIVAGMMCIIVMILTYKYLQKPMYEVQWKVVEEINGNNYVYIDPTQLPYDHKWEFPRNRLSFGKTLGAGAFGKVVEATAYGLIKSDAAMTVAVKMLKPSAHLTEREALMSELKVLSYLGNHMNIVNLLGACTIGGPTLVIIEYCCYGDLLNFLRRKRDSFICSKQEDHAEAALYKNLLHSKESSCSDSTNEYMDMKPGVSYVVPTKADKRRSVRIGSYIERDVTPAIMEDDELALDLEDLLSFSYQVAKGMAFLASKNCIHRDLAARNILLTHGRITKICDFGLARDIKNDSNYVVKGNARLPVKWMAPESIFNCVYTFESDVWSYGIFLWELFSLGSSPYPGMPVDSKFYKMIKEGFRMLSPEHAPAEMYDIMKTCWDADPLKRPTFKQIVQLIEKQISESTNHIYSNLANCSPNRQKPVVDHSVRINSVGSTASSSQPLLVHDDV
Sequence of Tyrosine-protein kinase JAK1 (Homo sapiens) (P23458 whole entry): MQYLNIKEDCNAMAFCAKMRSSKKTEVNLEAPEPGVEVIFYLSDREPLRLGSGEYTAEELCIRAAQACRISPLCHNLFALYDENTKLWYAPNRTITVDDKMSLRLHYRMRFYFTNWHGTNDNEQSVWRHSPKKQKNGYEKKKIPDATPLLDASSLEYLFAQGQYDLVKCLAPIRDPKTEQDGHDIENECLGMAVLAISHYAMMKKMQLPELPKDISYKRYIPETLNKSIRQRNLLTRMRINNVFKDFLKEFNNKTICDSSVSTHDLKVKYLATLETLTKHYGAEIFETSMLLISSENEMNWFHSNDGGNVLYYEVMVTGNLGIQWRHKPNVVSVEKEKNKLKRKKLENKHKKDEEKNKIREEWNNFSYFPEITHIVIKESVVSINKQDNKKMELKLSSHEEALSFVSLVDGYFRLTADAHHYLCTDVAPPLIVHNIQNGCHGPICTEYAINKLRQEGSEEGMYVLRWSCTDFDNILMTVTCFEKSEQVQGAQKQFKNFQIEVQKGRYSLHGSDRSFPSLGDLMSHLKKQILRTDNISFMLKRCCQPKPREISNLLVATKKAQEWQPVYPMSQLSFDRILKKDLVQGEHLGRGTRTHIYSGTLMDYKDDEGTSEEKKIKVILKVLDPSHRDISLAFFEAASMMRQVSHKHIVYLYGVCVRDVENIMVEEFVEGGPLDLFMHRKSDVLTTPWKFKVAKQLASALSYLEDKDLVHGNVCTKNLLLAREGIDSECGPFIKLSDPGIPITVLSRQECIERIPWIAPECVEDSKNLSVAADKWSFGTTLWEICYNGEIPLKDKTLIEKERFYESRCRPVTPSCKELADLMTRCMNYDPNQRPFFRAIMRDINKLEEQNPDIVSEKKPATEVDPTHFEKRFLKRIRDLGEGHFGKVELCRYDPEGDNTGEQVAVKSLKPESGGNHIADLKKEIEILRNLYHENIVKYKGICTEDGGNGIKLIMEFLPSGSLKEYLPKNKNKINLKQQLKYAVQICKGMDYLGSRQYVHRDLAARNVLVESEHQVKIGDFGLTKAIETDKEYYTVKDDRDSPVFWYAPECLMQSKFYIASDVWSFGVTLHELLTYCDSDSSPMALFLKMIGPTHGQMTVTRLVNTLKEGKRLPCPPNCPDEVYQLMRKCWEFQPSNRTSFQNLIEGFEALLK
Sequence of Tyrosine-protein kinase Lck (Homo sapiens) (P06239 2-509 limits assumed): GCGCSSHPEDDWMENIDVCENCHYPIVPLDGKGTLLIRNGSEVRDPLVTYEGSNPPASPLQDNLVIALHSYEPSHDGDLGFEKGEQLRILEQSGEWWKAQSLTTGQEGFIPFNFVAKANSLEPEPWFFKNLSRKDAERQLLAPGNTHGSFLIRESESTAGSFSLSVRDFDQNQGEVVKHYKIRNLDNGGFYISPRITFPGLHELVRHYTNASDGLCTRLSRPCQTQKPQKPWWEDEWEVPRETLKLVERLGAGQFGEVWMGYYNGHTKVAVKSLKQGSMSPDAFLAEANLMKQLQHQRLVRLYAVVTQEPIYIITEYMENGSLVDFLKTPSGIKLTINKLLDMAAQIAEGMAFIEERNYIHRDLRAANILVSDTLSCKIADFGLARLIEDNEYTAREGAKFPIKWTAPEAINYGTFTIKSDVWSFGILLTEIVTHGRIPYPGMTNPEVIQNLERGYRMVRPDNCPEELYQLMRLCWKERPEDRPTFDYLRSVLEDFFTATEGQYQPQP
Sequence of Vascular endothelial growth factor receptor 2 (Homo sapiens) (P35968 whole entry): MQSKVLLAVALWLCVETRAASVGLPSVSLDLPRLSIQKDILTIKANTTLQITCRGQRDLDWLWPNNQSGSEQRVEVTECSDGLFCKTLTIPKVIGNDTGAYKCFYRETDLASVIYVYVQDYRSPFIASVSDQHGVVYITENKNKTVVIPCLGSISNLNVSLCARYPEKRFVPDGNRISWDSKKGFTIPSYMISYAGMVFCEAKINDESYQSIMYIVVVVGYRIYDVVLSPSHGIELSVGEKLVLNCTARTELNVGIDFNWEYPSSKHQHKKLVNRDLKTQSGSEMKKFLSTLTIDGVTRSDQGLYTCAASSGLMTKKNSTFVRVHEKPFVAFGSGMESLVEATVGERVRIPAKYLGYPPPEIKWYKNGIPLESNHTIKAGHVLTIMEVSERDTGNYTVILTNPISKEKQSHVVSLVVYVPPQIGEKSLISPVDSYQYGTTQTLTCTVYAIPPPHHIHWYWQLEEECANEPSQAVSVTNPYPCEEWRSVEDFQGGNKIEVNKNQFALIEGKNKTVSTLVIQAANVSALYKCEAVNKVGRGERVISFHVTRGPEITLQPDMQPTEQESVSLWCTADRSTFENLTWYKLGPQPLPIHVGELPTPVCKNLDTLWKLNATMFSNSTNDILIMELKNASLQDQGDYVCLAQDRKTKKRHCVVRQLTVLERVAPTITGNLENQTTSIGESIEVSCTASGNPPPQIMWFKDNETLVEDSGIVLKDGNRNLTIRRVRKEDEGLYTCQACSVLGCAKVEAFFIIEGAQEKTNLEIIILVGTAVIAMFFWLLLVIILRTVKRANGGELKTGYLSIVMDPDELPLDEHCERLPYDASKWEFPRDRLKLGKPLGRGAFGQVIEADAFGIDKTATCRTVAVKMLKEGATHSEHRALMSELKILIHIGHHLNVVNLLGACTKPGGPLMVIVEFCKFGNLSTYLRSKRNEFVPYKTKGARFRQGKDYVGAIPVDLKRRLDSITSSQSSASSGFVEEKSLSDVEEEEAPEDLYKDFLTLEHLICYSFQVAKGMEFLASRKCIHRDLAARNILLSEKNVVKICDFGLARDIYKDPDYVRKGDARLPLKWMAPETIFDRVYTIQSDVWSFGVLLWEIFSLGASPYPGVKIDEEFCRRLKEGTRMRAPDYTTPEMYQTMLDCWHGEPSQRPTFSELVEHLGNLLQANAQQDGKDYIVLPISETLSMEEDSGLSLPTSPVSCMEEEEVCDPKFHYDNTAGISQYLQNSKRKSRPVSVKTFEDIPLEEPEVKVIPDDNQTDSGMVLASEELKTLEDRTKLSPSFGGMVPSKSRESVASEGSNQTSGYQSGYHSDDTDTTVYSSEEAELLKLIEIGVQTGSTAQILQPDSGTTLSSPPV

On to `NS(=O)(=O)c1ccc(-c2cc3ccncc3cc2OCc2ccccc2)cc1`, for which the inhibition (in general, the change of the read-out against control, counted positive when it falls) is 0.35% in test [1]; 3.02% in [2]; 10% in [3]; 1.43% in test [4]; 3.23% in test [5]; -0.75% in [6]. Also, the inhibition is -1.27% in [7]; 4.82% in test [8]; 8.11% in test [9]; 4.01% in test [10]; 8.06% in test [11]; 2.17% in test [12]. In addition, the inhibition was 3.92% in test [13]; 2.02% in test [14]; 4.23% in test [15]; 0.41% in [16]; 0.33% in test [17]; 1.15% in test [18]. In addition, the inhibition in test [19] was 3.87%; in test [20], 6.08%.

For the compound `Nc1nccc(-c2c(-c3ccc(F)cc3)nn3cc(C(F)(F)F)ccc23)n1`, the inhibition in test [1] was 0.43%; in test [2] it was -0.26%; in test [3], 1.9%; in [4], -0.24%; in test [5], -1.98%; in test [6], -1.7%. Moreover, the inhibition in [7] was -0.29%; in test [8], 0.31%; in [9], 0.56%; in [10] it was -1.06%; in test [11] it was 1.1%; in test [12] it was 1.51%. The inhibition in test [13] is -0.82%; in test [14], -0.08%; in test [15], -0.07%; in [16], 1.43%; in test [17], 0.2%; in test [18] it was 2.62%. Also, the inhibition turned out to be 4.27% in test [19] and 1.83% in [20].

Take `COc1cc2ncnc(Nc3ccc(C)c(O)c3)c2cc1OC`: the inhibition was 1.28% in test [1]; 1.62% in test [2]; 12.6% in [3]; 1.49% in [4]; 0.53% in [5]; -1.17% in test [6]. Besides, the inhibition in test [7] came out at 2.14%; in [8], 75.4%; in test [9] it was 72%; in [10], 9.08%; in [11], 40.5%; in test [12], 44%. For the same compound, the inhibition is 88.3% in [13]; 3.54% in test [14]; 2.94% in test [15]; 5.53% in test [16]; 35.8% in test [17]; 25% in test [18]. Further, the inhibition in test [19] was determined as 72.2%; in [20], 6.58%.

Consider `COc1cccc(-n2ncc3c(N/N=C/c4ccc(C)cc4)ncnc32)c1`, for which the inhibition in [1] was 3.5%; in test [2], 5.68%; in [3] it was 3.83%; in test [4], 1.5%; in [5], 1.98%; in test [6], -0.38%. Also, the inhibition was 1.11% in test [7]; 6.36% in test [8]; 19.1% in test [9]; 6.06% in test [10]; 10.6% in [11]; 2.8% in test [12]. Besides, the inhibition in test [13] was 6.2%; in [14], 0.52%; in [15] it was 4.07%; in test [16] it was -2.84%; in test [17], -2.13%; in test [18], 7.28%. The inhibition in test [19] was 21.3%; in test [20], 4.23%.

As to `NS(=O)(=O)c1ccc(N/N=C2\C(=O)Nc3ccc(Cl)cc32)cc1`, the inhibition was 4.1% in [1]; 4.77% in test [2]; 11.7% in [3]; 1.28% in test [4]; 1.55% in [5]; -2.01% in test [6]. In addition, the inhibition in test [7] is 1.21%; in [8] it was 1.7%; in [9], 16.9%; in [10] it was 41.3%; in [11], 89.8%; in [12], 1.33%. For the same compound, the inhibition was determined as 3.24% in test [13]; 5.37% in test [14]; 41.2% in [15]; 2.89% in test [16]; 30.3% in test [17]; 1.35% in test [18]. Also, the inhibition in test [19] is 3.7%; in test [20], 3.2%.

Turning to `Nc1ccc(C#Cc2cncnc2Nc2ccc(OCc3cccc(F)c3)c(Cl)c2)cc1`, the inhibition is 1.02% in test [1]; 0.18% in [2]; 0.58% in test [3]; 0.74% in test [4]; 0.43% in test [5]; -2.62% in test [6]. The inhibition in test [7] was -0.39%; in test [8], 1.13%; in test [9] it was 5.84%; in test [10], 5.48%; in test [11] it was 5.56%; in test [12], 2.12%. In addition, the inhibition in test [13] was 3.81%; in test [14], 1.88%; in test [15], 3.05%; in test [16], -3.03%; in test [17] it was -1.6%; in test [18], 2.57%. Further, the inhibition worked out at 4.92% in [19] and 3.5% in [20].

Turning to `Cc1ccc(C(=O)NC2CC2)cc1-c1ccc2[nH]ncc2c1`, the inhibition in test [1] was -0.97%; in test [2], -3.33%; in [3] it was -8.73%; in test [4], -1.66%; in test [5] it was -1.51%; in test [6], 1.08%. Further, the inhibition was 2.55% in test [7]; -3.15% in [8]; 3.28% in [9]; -5.04% in test [10]; 9.73% in test [11]; -2.2% in [12]. The inhibition in test [13] was -3.32%; in test [14] it was -2.37%; in test [15] it was -3.32%; in test [16] it was 1.39%; in test [17] it was 6.83%; in test [18], -0.97%. In addition, the inhibition is 1.92% in test [19] and -2.04% in [20].
